# Unmarked numbers belong to inactive results. Unless noted, calls follow the shape of the full dose curve.
# Target: Glucocorticoid receptor (Homo sapiens) (UniProt P04150)
# Experiment: GR-GFP Redistribution (AID 450;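 active = compounds whose dose series gives a full or clear partial fitted curve of increased nuclear translocation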)
# Settings: U2OS GR-GFP nuclear translocation, laser cytometry, 2 h
# Potency is read from the fitted curve at half-maximal effect.
# Sequence of Glucocorticoid receptor (Homo sapiens) (P04150 whole entry, looked up): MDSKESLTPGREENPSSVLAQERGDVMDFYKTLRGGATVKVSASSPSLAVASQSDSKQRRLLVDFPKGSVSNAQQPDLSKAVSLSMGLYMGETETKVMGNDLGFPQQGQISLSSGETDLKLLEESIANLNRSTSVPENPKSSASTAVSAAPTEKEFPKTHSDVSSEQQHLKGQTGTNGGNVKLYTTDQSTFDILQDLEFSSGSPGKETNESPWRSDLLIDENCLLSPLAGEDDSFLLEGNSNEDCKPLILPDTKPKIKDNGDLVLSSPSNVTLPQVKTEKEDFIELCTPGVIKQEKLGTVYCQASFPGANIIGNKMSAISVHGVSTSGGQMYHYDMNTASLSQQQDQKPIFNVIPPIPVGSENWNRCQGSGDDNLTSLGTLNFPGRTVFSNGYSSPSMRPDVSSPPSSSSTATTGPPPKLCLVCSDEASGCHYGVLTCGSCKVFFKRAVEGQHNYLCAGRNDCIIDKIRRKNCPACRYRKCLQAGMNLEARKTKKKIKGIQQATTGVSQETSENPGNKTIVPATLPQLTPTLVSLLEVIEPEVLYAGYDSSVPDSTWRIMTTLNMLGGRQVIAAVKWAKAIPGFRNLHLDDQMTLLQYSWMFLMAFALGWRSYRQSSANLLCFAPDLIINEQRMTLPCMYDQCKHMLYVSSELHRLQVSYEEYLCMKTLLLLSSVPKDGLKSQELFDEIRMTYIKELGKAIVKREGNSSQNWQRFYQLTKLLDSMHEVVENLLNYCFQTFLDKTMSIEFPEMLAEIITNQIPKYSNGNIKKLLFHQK
row,SMILES,Potency [µM]
1,Cc1cnc(CNc2cc(-c3cccnc3)ncn2)cn1,> 46
2,CS(=O)(=O)Nc1cccc(-c2cc(Nc3ccccc3)ncn2)c1,> 46
3,CCNc1ncc2nc(-c3ccc(OC)cc3)c(=O)n(CCc3ccccc3)c2n1,> 9.22
4,COc1ccccc1CNc1cc(-c2ccccc2Cl)ncn1,> 46
5,Cc1noc(C)c1-c1cncnc1-n1ccnc1,> 46
6,CCNc1ncc2nc(-c3ccc(Cl)cc3)c(=O)n(Cc3cccc(OC)c3)c2n1,> 9.22
7,COc1cccc(Nc2ncc3ncc(=O)n(C[C@H]4CCCO4)c3n2)c1,> 9.22
8,O=c1c(-c2cccc(Cl)c2)nc2cncnc2n1-c1ccccc1,> 9.22
9,CN(Cc1ccco1)c1ncncc1-c1ccccc1C(F)(F)F,> 46
10,COc1ccc2[nH]cc(CCNc3ccnc(-c4c(C)noc4C)n3)c2c1,> 46
11,COc1cccc(Cn2c(=O)c(-c3cccs3)nc3cnc(OC)nc32)c1,> 9.22
12,O=c1c(-c2ccc(Cl)cc2)nc2cnc(N3CCOCC3)nc2n1Cc1ccc(F)cc1,> 9.22
13,COCCNc1ncnc2ccc(-c3c(C)noc3C)cc12,> 46
14,CN(Cc1ccco1)c1nc(-c2ccoc2)nc2ccccc12,> 46
15,COc1cccc(Cn2c(=O)c(-c3cccs3)nc3cnc(N4CCNCC4)nc32)c1,> 9.22
16,N#CCCn1c(=O)c(-c2cc(F)cc(F)c2)nc2cnc(Nc3ccccc3)nc21,> 9.22
17,COc1cccc(Nc2ncc3nc(CCc4ccccc4)c(=O)n(Cc4cccs4)c3n2)c1,> 9.22
18,Cc1ccccc1-c1ccc2ncnc(NCc3cccnc3)c2c1,> 46
19,Cc1cnc(CNc2ncncc2-c2ccc(N(C)C)cc2)cn1,> 46
20,Cc1cnc(CNc2cc(-c3ccccc3Cl)ncn2)cn1,> 46

row,SMILES,Potency [µM]
1,CCNc1ncc2nc(CCc3ccccc3)c(=O)n(C[C@H]3CCCO3)c2n1,> 9.22
2,COc1cccc(Cn2c(=O)c(-c3cccc(C#N)c3)nc3cnc(N4CCOCC4)nc32)c1,> 9.22
3,CN(C)C(=O)c1ccc(-c2cc(N(C)Cc3ccco3)ncn2)cc1,> 46
4,COc1ccc(CNc2nc(-c3cccc(C#N)c3)nc3ccccc23)c(OC)c1,> 46
5,CN(C)C(=O)c1ccc(-c2cncnc2Nc2ccc(F)cc2)cc1,> 46
6,CCNc1ncc2nc(CCc3ccccc3)c(=O)n(Cc3ccc(F)cc3)c2n1,> 9.22
7,CS(=O)(=O)Nc1cccc(-c2ccc3ncnc(N4CCOCC4)c3c2)c1,> 46
8,COc1cccc(Cn2c(=O)c(CCc3ccccc3)nc3cnc(N4CCOCC4)nc32)c1,> 9.22
9,COc1ccccc1CNc1ccnc(-c2c(C)noc2C)n1,> 46
10,CNc1nc(-c2cccc(C#N)c2)nc2ccccc12,> 46
11,COc1cccc(-c2nc(NCCNC(C)=O)c3ccccc3n2)c1,> 46
12,COc1ccccc1CNc1ccnc(-c2ccccc2OC)n1,> 46
13,COc1ccccc1CNc1ncnc2ccc(-c3ccc4c(c3)OCO4)cc12,> 46
14,N#CCCn1c(=O)c(-c2ccc(F)cc2)nc2cnc(N3CCNCC3)nc21,> 9.22
15,COc1cccc(-c2nccc(NCc3ccccc3OC)n2)c1,> 46
16,Cc1noc(C)c1-c1nc(NC2CC2)c2ccccc2n1,> 46
17,COc1ccccc1-c1cc(NCc2cnc(C)cn2)ncn1,> 46
18,COc1cccc(Nc2ncc3nc(-c4ccc(Cl)cc4)c(=O)n(C[C@H]4CCCO4)c3n2)c1,> 9.22
19,CN(Cc1ccco1)c1cc(-c2cccc(C#N)c2)ncn1,> 46

# Target: Glucocorticoid receptor (Homo sapiens) (UniProt P04150)
# Experiment: GR-EFC Redistribution (AID 451)
# Settings: CHO-K1 GR-EFC translocation, beta-gal luminescence, 2 h
# Procedure, shortened: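 CHO-K1 cells stably expressing nuclear-localized β-gal enzyme acceptor and GR fused C-terminally to the enzyme donor fragment; ligand-driven nuclear translocation restores β-gal by complementation. Compounds titrated up to 46 uM final, 2 h at 37 °C; luminescence read.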
row,SMILES,Potency [µM]
1,Cc1cnc(CNc2cc(-c3cccnc3)ncn2)cn1,> 46
2,CS(=O)(=O)Nc1cccc(-c2cc(Nc3ccccc3)ncn2)c1,> 46
3,CCNc1ncc2nc(-c3ccc(OC)cc3)c(=O)n(CCc3ccccc3)c2n1,> 46
4,COc1ccccc1CNc1cc(-c2ccccc2Cl)ncn1,> 46
5,Cc1noc(C)c1-c1cncnc1-n1ccnc1,> 46
6,CCNc1ncc2nc(-c3ccc(Cl)cc3)c(=O)n(Cc3cccc(OC)c3)c2n1,> 46
7,COc1cccc(Nc2ncc3ncc(=O)n(C[C@H]4CCCO4)c3n2)c1,> 46
8,O=c1c(-c2cccc(Cl)c2)nc2cncnc2n1-c1ccccc1,> 46
9,CN(Cc1ccco1)c1ncncc1-c1ccccc1C(F)(F)F,> 46
10,COc1ccc2[nH]cc(CCNc3ccnc(-c4c(C)noc4C)n3)c2c1,> 46
11,COc1cccc(Cn2c(=O)c(-c3cccs3)nc3cnc(OC)nc32)c1,> 46
12,O=c1c(-c2ccc(Cl)cc2)nc2cnc(N3CCOCC3)nc2n1Cc1ccc(F)cc1,> 46
13,COCCNc1ncnc2ccc(-c3c(C)noc3C)cc12,> 46
14,CN(Cc1ccco1)c1nc(-c2ccoc2)nc2ccccc12,> 46
15,COc1cccc(Cn2c(=O)c(-c3cccs3)nc3cnc(N4CCNCC4)nc32)c1,> 46
16,COc1ccccc1CNc1cc(-c2ccccc2C(F)(F)F)ncn1,> 46
17,N#CCCn1c(=O)c(-c2cc(F)cc(F)c2)nc2cnc(Nc3ccccc3)nc21,> 46
18,COc1cccc(Nc2ncc3nc(CCc4ccccc4)c(=O)n(Cc4cccs4)c3n2)c1,> 46
19,Cc1ccccc1-c1ccc2ncnc(NCc3cccnc3)c2c1,> 46
20,Cc1cnc(CNc2ncncc2-c2ccc(N(C)C)cc2)cn1,> 46

row,SMILES,Potency [µM]
1,Cc1cnc(CNc2cc(-c3ccccc3Cl)ncn2)cn1,> 46
2,CCNc1ncc2nc(CCc3ccccc3)c(=O)n(C[C@H]3CCCO3)c2n1,> 46
3,COc1cccc(Cn2c(=O)c(-c3cccc(C#N)c3)nc3cnc(N4CCOCC4)nc32)c1,> 46
4,CN(C)C(=O)c1ccc(-c2cc(N(C)Cc3ccco3)ncn2)cc1,> 46
5,COc1ccc(CNc2nc(-c3cccc(C#N)c3)nc3ccccc23)c(OC)c1,> 46
6,CN(C)C(=O)c1ccc(-c2cncnc2Nc2ccc(F)cc2)cc1,> 46
7,CCNc1ncc2nc(CCc3ccccc3)c(=O)n(Cc3ccc(F)cc3)c2n1,> 46
8,CS(=O)(=O)Nc1cccc(-c2ccc3ncnc(N4CCOCC4)c3c2)c1,> 46
9,COc1cccc(Cn2c(=O)c(CCc3ccccc3)nc3cnc(N4CCOCC4)nc32)c1,> 46
10,COc1ccccc1CNc1ccnc(-c2c(C)noc2C)n1,> 46
11,CNc1nc(-c2cccc(C#N)c2)nc2ccccc12,> 46
12,COc1cccc(-c2nc(NCCNC(C)=O)c3ccccc3n2)c1,> 46
13,COc1ccccc1CNc1ccnc(-c2ccccc2OC)n1,> 46
14,COc1ccccc1CNc1ncnc2ccc(-c3ccc4c(c3)OCO4)cc12,> 46
15,N#CCCn1c(=O)c(-c2ccc(F)cc2)nc2cnc(N3CCNCC3)nc21,> 46
16,COc1cccc(-c2nccc(NCc3ccccc3OC)n2)c1,> 46
17,Cc1noc(C)c1-c1nc(NC2CC2)c2ccccc2n1,> 46
18,COc1ccccc1-c1cc(NCc2cnc(C)cn2)ncn1,> 46
19,COc1cccc(Nc2ncc3nc(-c4ccc(Cl)cc4)c(=O)n(C[C@H]4CCCO4)c3n2)c1,> 46
20,CN(Cc1ccco1)c1cc(-c2cccc(C#N)c2)ncn1,> 46

# Source: PubChem BioAssay (NCATS)
